High-throughput results from PubChem BioAssay.
Rows were chosen to be rich in hits. Some 1.2% of all compounds tested hit in one or more screens of this group.
CIT2-GFP yeast = modulators of TOR pathway CIT2-GFP in S. cerevisiae | S. cerevisiae CIT2-GFP strain, flow cytometry, 3 h; 100 means same as DMSO wells | GFP response vs DMSO, % at 10 µM | 0.065% of 320,000 active | AID 2029;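 active means GFP response relative to DMSO above a set limit, near the screen mean plus 3 SD, cut at about 150% in these data; inconclusive means Fewer than 70 cells measured for a yeast strain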;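 further: ratio of well median GFP fluorescence to mean of DMSO wells on the plate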
Pemphigus Ab inh = blocks pemphigus antibody binding to human desmoglein-3; P32926; binding (percent of control), % at 10 µM; 0.48% of 310,000 active; DSG3-coupled beads, scFv-anti-DSG3-GFP binding, flow cytometry; active compounds read low; AID 588358;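 active means binding more than 3 SD below its plate's average and above zero; inconclusive means below that plate limit but binding exactly zero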;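 further: hits lower antibody fragment binding to DSG3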
Target sequence (P32926 whole entry, looked up, the tested form may be a part): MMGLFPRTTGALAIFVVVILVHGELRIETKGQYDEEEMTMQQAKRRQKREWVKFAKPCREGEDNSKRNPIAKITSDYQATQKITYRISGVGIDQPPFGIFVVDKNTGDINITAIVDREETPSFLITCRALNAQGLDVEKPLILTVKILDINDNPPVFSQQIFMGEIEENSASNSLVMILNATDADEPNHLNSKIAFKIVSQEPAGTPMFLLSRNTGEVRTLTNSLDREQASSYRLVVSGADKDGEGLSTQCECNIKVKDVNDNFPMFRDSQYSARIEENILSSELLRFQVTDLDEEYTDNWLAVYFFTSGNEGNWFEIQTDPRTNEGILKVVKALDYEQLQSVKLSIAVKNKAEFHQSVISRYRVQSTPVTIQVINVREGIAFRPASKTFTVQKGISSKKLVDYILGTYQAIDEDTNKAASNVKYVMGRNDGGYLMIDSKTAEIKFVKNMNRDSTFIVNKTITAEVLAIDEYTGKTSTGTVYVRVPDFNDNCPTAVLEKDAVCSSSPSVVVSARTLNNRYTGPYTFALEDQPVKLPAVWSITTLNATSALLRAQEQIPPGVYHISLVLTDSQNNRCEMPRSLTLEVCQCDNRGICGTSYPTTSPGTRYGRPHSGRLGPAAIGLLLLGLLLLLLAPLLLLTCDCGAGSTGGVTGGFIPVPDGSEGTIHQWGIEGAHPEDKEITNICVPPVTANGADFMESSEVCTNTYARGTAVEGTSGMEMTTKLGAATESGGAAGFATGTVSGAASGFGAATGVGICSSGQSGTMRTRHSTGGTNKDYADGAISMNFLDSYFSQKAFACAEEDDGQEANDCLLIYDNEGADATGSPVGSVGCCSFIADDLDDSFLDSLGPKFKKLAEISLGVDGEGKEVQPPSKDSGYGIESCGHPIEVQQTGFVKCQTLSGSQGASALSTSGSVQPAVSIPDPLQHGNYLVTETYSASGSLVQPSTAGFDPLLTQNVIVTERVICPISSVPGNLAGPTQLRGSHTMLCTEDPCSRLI
AGP1 TOR yeast = alters AGP1-GFP fluorescence in TOR pathway yeast screen. S. cerevisiae AGP1-GFP multiplex flow cytometry, 3 h; GFP as percent of DMSO wells. AID 2066. GFP response vs DMSO, % at 10 µM. 0.02% of 320,000 active;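 active means GFP response relative to DMSO above a set limit, near screen average plus 3 SD, cut at about 150% in these data; inconclusive means fewer than 70 cells counted for the yeast strain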;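 further: median GFP channel fluorescence of the gated AGP1 strain per well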
LAP4 TOR yeast = yeast TOR pathway LAP4-GFP modulation; S. cerevisiae LAP4-GFP multiplex, flow cytometry GFP, 3 h; median GFP as percent of DMSO wells; GFP response vs DMSO, % at 10 µM; 0.34% of 320,000 active; AID 2023;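 active means GFP response vs DMSO above a set limit, about the screen mean plus 3 SD, cut at about 150% in these data; inconclusive means under 70 cell events counted for the yeast strain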
RPL19A TOR yeast = modulators of TOR pathway RPL19A-GFP in S. cerevisiae | S. cerevisiae RPL19A-GFP strain, flow cytometry, 3 h; active compounds read low | percent response vs DMSO, % at 10 µM | 0.3% of 330,000 active | AID 2025;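 active means percent response vs DMSO below 50%; inconclusive means fewer than 70 events counted for the yeast strain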;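 further: median channel GFP fluorescence of the barcoded RPL19A-GFP strain; lower means less RPL19A-GFP as with rapamycin TOR inhibition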
MEP2-GFP yeast = alters MEP2-GFP fluorescence in TOR pathway yeast screen; S. cerevisiae MEP2-GFP strain, flow cytometry GFP, 3 h; 100% = DMSO control level; GFP response vs DMSO, % at 10 µM; 0.51% of 330,000 active;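 active means GFP response versus DMSO above a set limit, roughly screen mean plus 3 SD, cut at about 180% in these data; inconclusive means fewer than 70 cells counted for a yeast strain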;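 further: median GFP fluorescence of the barcode-gated MEP2-GFP cells per well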
LAP4-GFP pick2 = second confirmation of modulators of TOR reporter LAP4-GFP in yeast; AID 2621; 20% of 590 active; shares compounds with LAP4 TOR yeast; GFP response vs DMSO, % at 10 µM; S. cerevisiae LAP4-GFP strain, flow cytometry GFP, 3 h;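 active means GFP signal as percent of the solvent control above about 150%, meaning raised reporter expression, limit read from the data; inconclusive means fewer than 70 cells counted in the well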
MEP2 cherry2 = yeast MEP2-GFP modulation, second cherry pick | shares compounds with LAP4 TOR yeast | S. cerevisiae MEP2-GFP strain, flow cytometry GFP, 3 h | GFP response vs DMSO, % at 10 µM | 10% of 590 active | AID 2622;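 active means GFP signal above 150% of the solvent control wells, that is a rise of more than half; inconclusive means fewer than 70 yeast cells counted in the well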;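 further: median channel GFP fluorescence of all gated yeast cells per well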
RPL19A-GFP pick2 = yeast RPL19A-GFP TOR reporter modulation, second cherry pick; shares compounds with LAP4 TOR yeast; S. cerevisiae RPL19A-GFP strain, flow cytometry GFP, 3 h; active compounds read low; 100% means same as DMSO wells; GFP response vs DMSO, % at 10 µM; 3% of 590 active; AID 2623;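 active means under 65% GFP response relative to DMSO; inconclusive means yeast strain with under 70 measured events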;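 further: median GFP channel fluorescence per well over the all cells gate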
CIT2 GFP CP2 = second confirmation of modulators of TOR reporter CIT2-GFP in yeast; 8% of 590 active; shares compounds with LAP4 TOR yeast; S. cerevisiae CIT2-GFP strain, flow cytometry GFP, 3 h; DMSO control wells read 100%; GFP response vs DMSO, % at 10 µM; AID 2624;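 active means GFP response vs DMSO above about 150%, limit read from the data; inconclusive means fewer than 70 events counted for a yeast strain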;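 further: median green fluorescence per well over all gated yeast cells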
AGP1 GFP CP2 = yeast AGP1-GFP TOR reporter modulation, second cherry pick | shares compounds with LAP4 TOR yeast | S. cerevisiae AGP1-GFP strain, flow cytometry GFP, 3 h | AID 2643 | percent response vs DMSO, % at 10 µM | 590 tested, under 10 active;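 active means over 150 percent of DMSO response; inconclusive means yeast strain measured with under 70 events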;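 further: median GFP channel fluorescence over all cells without mother daughter split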
s288c autofluor = compound is autofluorescent in yeast s288c cells | shares compounds with LAP4 TOR yeast | S. cerevisiae s288c, 520 nm autofluorescence, flow cytometry, 3 h; active compounds read high; zero means same as solvent-only cells | fluorescence change (kMESF span) at 33 µM | 610 tested, under 10 active | AID 2757;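 active means fluorescence span over the dose series, or activity score, above about 33, limit read from the data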
s288c autofl DR = counter-screen for autofluorescence of TOR hits in yeast s288c. shares compounds with LAP4 TOR yeast. fluorescence change (span) at 33 µM. S. cerevisiae s288c parental, compound autofluorescence, flow cytometry, 3 h. 110 tested, under 10 active;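 active means fluorescence change span, or the activity score built from it, above 25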
TORC1 bypass = stops wildtype yeast growth while TORC1 bypass cells still grow; S. cerevisiae BY4741 spot growth rating, 48-72 h; active compounds read low; AID 504456; 120 tested, under 10 active; growth rating (0-3) at 30 µM; shares compounds with LAP4 TOR yeast;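 active means growth rating at most 1 for wild type yeast while the TORC1 bypass strain still grows fully, rated 3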
Hits are given with their value; n = inactive; u = inconclusive; x = no result shown; + = active, no number.

SMILES | CIT2-GFP yeast | Pemphigus Ab inh | AGP1 TOR yeast | LAP4 TOR yeast | RPL19A TOR yeast | MEP2-GFP yeast | s288c autofluor | others
Cc1ccc(NC(=O)CSc2nc3ccccc3c(=O)n2CC2CCCO2)cc1 (configuration not stated) | n | n | n | n | n | n | x
N#Cc1c(-c2ccc(Cl)cc2)c(-c2ccc(Cl)cc2)nn(CCO)c1=O | x | n | x | x | x | x | x
CC(C)(C)c1nnc(N/N=C/c2cc(Br)ccc2O)n(N)c1=O | n | n | n | 185 | n | n | n | LAP4-GFP pick2=215;MEP2 cherry2=n;RPL19A-GFP pick2=n;CIT2 GFP CP2=n;AGP1 GFP CP2=n
COc1ccc(NC(=O)/C(Cl)=C(/Cl)S(=O)Cc2ccccc2)cn1 (configuration not stated) | n | n | n | 288 | n | n | n
CCOc1cc(/C=C2\C(=O)ON=C2c2ccccc2)ccc1OC | n | n | n | n | n | n | x
S=C1NCC(c2ccccc2)S1 (configuration not stated) | x | n | x | x | x | x | x
CSc1ncccc1C(=O)NCC(c1cccs1)N1CCOCC1 (configuration not stated) | n | n | n | n | n | n | x
Oc1cc(-c2ccc(N3CCCCC3)nc2)cc2cccnc12 | n | n | n | 164 | n | n | n | LAP4-GFP pick2=n;MEP2 cherry2=n;RPL19A-GFP pick2=n;CIT2 GFP CP2=n;AGP1 GFP CP2=n
Cc1cccc(C(=O)NCC(=O)N2CCC2)c1 | + | n | 447 | + | n | + | x | LAP4-GFP pick2=n;MEP2 cherry2=n;RPL19A-GFP pick2=n;CIT2 GFP CP2=n;AGP1 GFP CP2=n
COc1ccc([C@@]23Oc4cc(OC)cc(OC)c4[C@]2(O)[C@H](O)[C@H](C(=O)N(C)C)[C@H]3c2ccccc2)cc1 | x | n | x | x | x | x | x
O=c1[nH]c(C2CCN(S(=O)(=O)c3ccccc3)CC2)nc2c1nnn2Cc1ccc2c(c1)OCCO2 | n | n | n | n | n | n | x
N#Cc1c2ccc([N+](=O)[O-])cc2[n+]([O-])n1-c1ccccc1 | n | n | n | 165 | n | n | n | LAP4-GFP pick2=179;MEP2 cherry2=n;RPL19A-GFP pick2=n;CIT2 GFP CP2=n;AGP1 GFP CP2=n
C#CCOCCOCCOCCNc1nc(N2CCN(C(=O)CCCCCCCCCCNC(=O)[C@@H](CCC(=O)O)n3cc(CCCCCN)nn3)CC2)nc(N2CCN(C(=O)CCCCCCCCCCNC(=O)[C@H](CCCCN)n3cc(C[C@@H](C)CC)nn3)CC2)n1 | n | n | n | 198 | n | n | n | LAP4-GFP pick2=n;MEP2 cherry2=176;RPL19A-GFP pick2=n;CIT2 GFP CP2=n;AGP1 GFP CP2=n
N#C/C(=C\N1CCOCC1)c1ccccc1 | n | n | n | n | n | n | x
COc1ccc(CCNC(=O)C2CC3Cn4c(nc5ccccc54)C3N2c2ccccc2)cc1 (configuration not stated) | n | n | n | n | n | n | x
Cc1c(N2C(=O)/C(=C\c3ccccc3O)SC2=S)c(=O)n(-c2ccccc2)n1C | n | n | n | 169.8 | n | n | n
Cc1ccc(N/N=C(\C#N)C(N)=S)c(C)c1 | n | n | n | 161 | n | n | n | LAP4-GFP pick2=166;MEP2 cherry2=218;RPL19A-GFP pick2=n;CIT2 GFP CP2=n;AGP1 GFP CP2=n
Cc1c(C)n2c(SCC(=O)Nc3cccc4ccccc34)nnc2[nH]c1=O | n | n | n | n | n | n | x
CCCCn1c2nc3ccccc3nc2c2c(=O)n(C(C)CC)cnc21 (configuration not stated) | n | n | x | n | n | n | x
CCN(Cc1ccc(Br)s1)C(=O)CSc1nnc(C2CC2)n1C1CC1 | x | n | x | x | x | x | x
CCOC(=O)C(=O)Nc1cc([N+](=O)[O-])ccc1C | n | n | n | n | n | n | x
C#CCOCCOCCOCCNc1nc(N2CCN(C(=O)CCCCCCCCCCNC(=O)[C@H](CCCCN)n3cc(CCO)nn3)CC2)nc(N2CCN(C(=O)CCCCCCCCCCNC(=O)[C@H](CCCCN)n3cc(C[C@@H](C)CC)nn3)CC2)n1 | n | x | n | 161 | n | n | n | LAP4-GFP pick2=n;MEP2 cherry2=152;RPL19A-GFP pick2=n;CIT2 GFP CP2=n;AGP1 GFP CP2=n
Cc1ccc(CNCCCn2cnc(C(=O)Nc3ccc(C)c(C)c3)n2)o1 | x | n | x | x | x | x | x
Cn1ccsc1=NC(=O)c1ccc(OC(F)(F)F)cc1 | n | n | n | n | n | n | x
Nc1ccccc1N=c1ssnc1Cl | x | n | x | x | x | x | x
CSc1cccc(NC(=S)NN(C)C)c1 | n | x | n | n | n | n | x
O=c1cc(S(=O)(=O)Cc2ccccc2)[nH]c(=O)[nH]1 | x | n | x | x | x | x | x
COc1ccc(OCC(=O)NNC(=S)NC(=O)C2CCCCC2)cc1 | n | x | n | 170.1 | n | n | n | LAP4-GFP pick2=240.4;MEP2 cherry2=n;RPL19A-GFP pick2=n;CIT2 GFP CP2=154.9;AGP1 GFP CP2=n
